According to PubChem BioAssay AID743291 (Broad Institute, 2014):
Entries with a potency or affinity are not part of this list.

These compounds were tested against Caspase-3 (Homo sapiens) (UniProt P42574) (assay: human caspase-3 protease activity blockade – biochemical, fluorescence, cherry-picked samples, selectivity assay for caspase-6 allosteric inhibitor project, dose response (AID 743291)). Details: Recombinant caspase-3, Z-DEVD-R110 cleavage fluorescence; series mostly up to 35 µM; activity change, negative = inhibition: at the top concentration;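 active = signal drop with fitted half-maximal dose at most twice the top valid dose, active in every repeat; inconclusive = repeats disagree, or flat partial inhibition, or poor fit; inactive = inactive in every repeat, including opposite effects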.
Sequence of Caspase-3 (Homo sapiens) (P42574 whole entry, looked up): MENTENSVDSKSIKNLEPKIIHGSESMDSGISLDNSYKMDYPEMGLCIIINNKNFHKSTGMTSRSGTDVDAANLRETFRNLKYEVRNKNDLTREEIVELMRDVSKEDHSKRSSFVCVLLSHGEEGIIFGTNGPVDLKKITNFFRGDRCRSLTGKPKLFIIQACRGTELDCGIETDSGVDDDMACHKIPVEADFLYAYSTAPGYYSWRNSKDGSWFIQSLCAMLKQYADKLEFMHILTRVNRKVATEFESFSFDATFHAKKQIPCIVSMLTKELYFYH

Activity change, negative = inhibition, inactive:
Cc1c(NC(=O)C(C)OC(=O)c2ccc([N+](=O)[O-])s2)c(=O)n(-c2ccccc2)n1C (stereo not drawn) -0.097%
Cc1ccc(S(=O)(=O)Nc2csc(C)c2C(=O)O)cc1 -1.28%
CCCCN(C(=O)c1cccc(-n2cccc2)c1)c1c(N)n(Cc2ccccc2)c(=O)[nH]c1=O 0.487%
O=C(Nc1ccc2nc3n(c(=O)c2c1)CCCCC3)c1c(F)ccc([N+](=O)[O-])c1F 3.48%
Oc1cc(O)cc(C=Cc2ccc(O)c(O)c2)c1 0.444%
O=C(O)C1CCCCC1C(=O)Nc1cccc(Br)c1 (stereo not drawn) 9.34%
Nc1c(O)cccc1C(=O)O 9.43%
O=P(c1ccccc1)(c1ccccc1)c1cc(S(=O)(=O)O)ccc1O 0.416%
Oc1cc(NCCN2CCOCC2)cc2cccnc12 7%
O=C(O)CC(CCc1ccccc1)OC1OC(CO)C(O)C(O)C1O (stereo not drawn) 0.587%
Cc1oc2c(cc(NS(=O)(=O)c3ccc(C(C)C)cc3)c3ccccc32)c1C(=O)O 1.41%
O=C1NC(=O)C(=Cc2ccccc2[N+](=O)[O-])S1 1.62%
CN(CC(=O)Nc1c(Cl)cccc1Cl)C(=O)c1cccc(-n2cccc2)c1 4.11%
COc1ccc(NC(=O)CN(C)C(=O)c2cccc(-n3cccc3)c2)cc1 0.781%
CC(CNc1ccccc1O)C(=O)O (stereo not drawn) -2.67%
Cc1cccc(NC(=O)CNC(=O)c2cccc(-n3cccc3)c2)c1C -9.13%
CCCc1nc2c(=O)n(C)c(=O)nc-2n(C)n1 0.922%
O=C(O)/C(=C\c1ccc(Cl)c([N+](=O)[O-])c1)c1ccc(S(=O)(=O)N2CCCC2)s1 2.29%
O=c1[nH]c(Nc2ccccc2Cl)cc2ccccc12 -3.15%
Nc1cc(S(=O)(=O)O)cc([N+](=O)[O-])c1O 8.37%
COc1cc(NC(C)CCCNC(C)C)c2ncccc2c1OC (stereo not drawn) -15.3%
CCCCNC(=O)c1nc(C2CCNCC2)oc1-c1cccc(C(F)(F)F)c1 6.13%
Cc1ccc(NC(=O)CN(C)C(=O)c2cccc(-n3cccc3)c2)cc1 2.64%
COc1cc(C)c2c(c1C=O)Oc1c(c(C)c(O)c3c1C(O)OC3=O)OC2=O (stereo not drawn) 4.05%
O=C(COC(=O)c1ccc([N+](=O)[O-])s1)Nc1ccc(F)cc1 -0.773%
Oc1cc(NCCc2cccnc2)cc2cccnc12 -1.7%
Nc1cc2c(cc1Br)[nH]c(=O)c1ccccc12 -47%
O=C(O)C1Nc2c(Cl)cc(Cl)c(Cl)c2C2C=CCC12 (stereo not drawn) 6.61%
CN(C)CCCNc1cc(O)c2ncccc2c1 4.7%
COc1cc(NCCCCC(C)N)c2nccc(C)c2c1 (stereo not drawn) 3.62%
O=C(c1cccc(-n2cccc2)c1)N1CCN(S(=O)(=O)c2ccccc2)CC1 -1.52%
Cn1cnnc1SCC(=O)Nc1ncc([N+](=O)[O-])s1 -0.172%
O=C(COC(=O)c1ccccc1)Nc1ncc([N+](=O)[O-])s1 2.71%
CCCCN(C(=O)c1cccc(-n2cccc2)c1)c1c(N)n(CCC)c(=O)[nH]c1=O -0.777%
O=C(COC(=O)c1ccc([N+](=O)[O-])s1)Nc1cccc(S(=O)(=O)NC2=NCCCCC2)c1 3.37%
O=C(O)Cc1ccc(-n2cccc2)cc1 2.88%
Nc1ccc(Nc2ccccc2)c(S(=O)(=O)O)c1 1.55%
Cc1[nH]nc(S(=O)CC(=O)O)c1[N+](=O)[O-] (stereo not drawn) -3.2%
